Screening data deposited in PubChem BioAssay by Sanford-Burnham Center for Chemical Genomics.
HIF-2a inh = blocks HIF-2a reporter activity; 360,000 compounds, 0.72% hits; inhibition, % at 18.8 µM; 786-0 RCC cells HIF-2a reporter, luciferase luminescence, overnight;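 active means inhibition of the luminescence signal of 40% or more relative to plate controls, in a single-dose primary screen at 18.75 µM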
TWEAK Fn14 block = inhibitors of TWEAK-Fn14 interaction signaling; TWEAK-stimulated Fn14 reporter cells, luciferase luminescence, 8 h; inhibition, % at 10 µM; 360,000 compounds, 2% hits; in the data active means inhibition above about 50%
KKLEB tox = reduces viability of KKLEB cystic fibrosis airway cells. AID 602141. activity change (cytotoxicity), % at 5 µM. 360,000 compounds, 0.36% hits. KKLEB CF airway cells viability, ATPlite luminescence, overnight; hits give low values; cells stimulated with P. aeruginosa culture filtrate;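 active means corrected activity change at or below -50% at 5 µM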
TROY signal inh = TROY signaling inhibition; Q293 LMP1-TROYcd NF-kB luciferase reporter, 4 h; AID 1347056; 360,000 compounds, 0.98% hits; inhibition, % at 10 µM;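 active means compounds whose plate-normalised and pattern-corrected inhibition of the luciferase reporter signal at the single screening dose is 50% or more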
CF NFkB inh = blocks PAF-induced NF-kB reporter in cystic fibrosis cells | inhibition, % at 5 µM | 360,000 compounds, 0.86% hits | KKLEB NF-kB-GFP reporter, GFP fluorescence overnight;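 active means at least 50% inhibition at 5 µM, scaled per plate between neutral and stimulator controls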;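 further: PAF is a Pseudomonas aeruginosa culture filtrate used as stimulus; plate controls were PAF-stimulated DMSO wells for no effect and unstimulated DMSO wells for full effect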
Peg3 prom inh = reduces Peg3 promoter-driven luciferase expression in HeLa; AID 588405; inhibition, % at 20 µM; 360,000 compounds, 1.7% hits; HeLa PEG-Prom luciferase reporter, luminescence, overnight;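 active means inhibition of at least 50% at 20 µM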
Numbers without * were called inactive; . = not tested or not shown. In the library only some 3.9% were active in any assay of this set; here they are far more common.

SMILES	HIF-2a inh	TWEAK Fn14 block	KKLEB tox	TROY signal inh	CF NFkB inh	Peg3 prom inh
CCOc1ccc(-c2c(C(=O)N/N=C/c3cccc(Br)c3)nnn2-c2nonc2N)cc1	2	-42	-35	8	38	56*
O=C(CSc1nc2[nH]ncc2c(=O)[nH]1)NCc1ccc(F)cc1	13	-6	-1	1	10	2
O=C1COc2ccc(-c3csc(=Nc4ccc(OC(F)F)cc4)n3CC3CCCO3)cc2N1 (centres undefined)	8	47	-6	44	-23	34
CC(=O)CC(C)(C)n1nnc(-c2ccccc2)n1	-23	92*	5	-3	-6	-7
Nc1ccc2c(c1)C(=O)c1ccccc1-2	-5	-21	1	-11	5	-24
CC(=O)c1ccc(OCc2cc(C(=O)N3CCN4CCCC4C3)no2)cc1 (centres undefined)	-16	-11	-17	11	-2	-20
COc1ccccc1Cc1c(C(C)(C)C)nc2ccc(C)cn12	-102	8	0	-33	-22	-33
O=C(NCC1CCCN(Cc2ccc3nonc3c2)C1)c1ccc(F)cc1 (centres undefined)	13	7	-7	71*	-6	8
O=C(CSc1ccc(Cl)cc1)NC1CCCc2ccccc21 (centres undefined)	19	-5	-2	74*	-5	31
O=C(CSc1nnc(-c2ccc3c(c2)OCCO3)o1)N1CCCC1	-38	70*	-4	28	1	-99
CCOc1ccc(NC(=O)NCCCN2CCCC2)cc1	13	90*	-8	-7	7	3
COc1ccc(C(=O)c2ccc(N3CCN(C(=O)c4ccc(F)cc4)CC3)c(F)c2)cc1Br	7	61*	10	44	10	26
CC(C)Nc1nc(Nc2ccccc2Cl)c2sccc2n1	11	64*	-27	29	26	29
COc1ccc(N2CCN(C(=O)Cn3ncc4c([nH]c5ccccc54)c3=O)CC2)cc1	0	9	-9	-5	43	53*
CC(C)c1noc2ncc(C(=O)c3cc(Cl)cc(Cl)c3O)cc12	13	10	-7	62*	27	37
CN(c1ccccc1)c1ccc(/C=C(/CCC(=O)O)c2nc3ccccc3s2)cc1[N+](=O)[O-]	13	42	-17	57*	35	57*
COCCn1c(C)cc(C(=O)COC(=O)c2ccc(Cl)c(S(N)(=O)=O)c2)c1C	-147	72*	-23	10	14	-126
COc1ccc(Nc2cc(NCCCO)c([N+](=O)[O-])c3nonc23)cc1	-9	-6	-6	-5	-14	30
Cc1ccc(NCc2nc3ccccc3n2C)cc1	-234	66*	-5	49	12	-224
CN1CCN(C(=O)CCN2C(=O)/C(=C/c3cccc(Br)c3)SC2=S)CC1	8	38	10	0	28	77*
O=C1C2C3C=CC(C3)C2S(=O)(=O)C2C3C=CC(C3)C12 (centres undefined)	8	-12	2	2	8	4
CCCNC(=O)C(Cc1cccc(C#N)c1)NC(=O)c1cccc([N+](=O)[O-])c1 (centres undefined)	7	-18	-15	-23	12	12
COc1ccc(NC(=O)c2ccccn2)cc1	31	84*	-14	57*	1	-1
Cc1cccc(C)c1NC(=O)c1sccc1SCC#N	-9	-12	8	-16	-3	-5
CC(=O)c1c(C(C)=O)c(C)n(Cc2ccccc2)c1C	-11	22	0	19	-1	13
SMILES	HIF-2a inh	TWEAK Fn14 block	KKLEB tox	TROY signal inh	CF NFkB inh	Peg3 prom inh
CCc1ccccc1NC(=O)CSc1n[nH]c(-c2cccnc2)n1	13	21	5	3	14	7
Cc1ccc(-c2csc(N3CCN(c4cc5c(cc4Cl)nc(-c4ccncc4)n5CCN4CCCCC4)CC3)n2)cc1	4	-12	-4	3	-5	1
Cc1ccc(S(=O)(=O)Nc2nnc(CC(C)(C)C)s2)cc1	12	109*	5	-22	-6	6
CCOC(=O)c1sc(NC(=O)Nc2ccccc2F)nc1C	-6	94*	-35	82*	11	-28
COc1ccc(OCCn2c(=N)n(CCO)c3ccccc32)cc1	4	8	-2	-18	-6	10
O=[N+]([O-])c1cnccc1Nc1ccc(Cl)cc1	18	10	-8	-24	20	4
O=C(CCCN1C(=O)/C(=C/c2ccccc2Cl)SC1=S)NNC(=O)c1ccccc1	90*	70*	-8	57*	14	34
COCCn1c(C)cc(C(=O)COC(=O)c2ccc(-n3nc(C)cc3C)cc2)c1C	3	10	-3	25	-9	-22
O=C(Nc1ccc(/C=C/c2nc3ccccc3o2)cc1)c1c(F)cccc1F	-151	38	-3	59*	1	-209
CCCc1nnc(NC(=O)C(=O)NCCN(C)C)s1	11	9	-1	-4	-2	3
Cc1c(/C=C/C(=O)c2ccccc2)cnn1C	-194	-2	8	-62	-12	-258
C/C(CC(=O)Nc1ccccc1C#N)=N\NC(=O)c1ccncc1	19	19	-5	7	-8	4
Cc1cc(N2CCCCC2)n2ncc(-c3ccccc3)c2n1	-87	81*	-24	77*	20	-86
Cc1c(O)ccc(/C=N/Nc2nc(-c3cccnc3)nc3ccccc23)c1O	-245	-23	-5	-30	61*	-17
COc1ccc(N2C(=O)C(Cl)=C(Oc3cccc(OC)c3)C2=O)cc1	93*	1	4	-6	12	107*
COc1ccc(Cl)cc1N1CC(c2nc3ccccc3[nH]2)CC1=O (centres undefined)	14	12	-4	0	3	-3
CNc1nc(-c2ccc3c(c2)CCN3C(=O)CC(C)(C)C)c(C)s1	-111	-21	2	34	0	-59
C[C@@H](NC(=O)c1nc[nH]c1C(=O)N[C@@H](CCCCNC(=O)OC(C)(C)C)C(=O)OC(C)(C)C)c1ccccc1	29	5	-8	15	9	21
COc1ccc([C@H]2CN(CCc3ccccc3)C(=O)[C@@H]2CC(=O)Nc2ccccc2)cc1	-93	-4	8	-42	4	-65
C[C@H](CO)N1C[C@H](C)[C@@H](CN(C)C(=O)Nc2cc(F)ccc2F)Oc2ncc(-c3cccc(F)c3)cc2C1=O	-4	-3	-2	-1	2	14
COc1ccc(C(=O)N2CC(c3ccccc3)CC2=O)cc1 (centres undefined)	-109	-31	-3	-27	6	-90
c1coc(CN(Cc2ccco2)c2ncnc3c2oc2ccccc23)c1	17	66*	-2	18	15	38
O=C(NCc1ccc2c(c1)OCO2)C1CCCN1S(=O)(=O)c1ccc(F)cc1 (centres undefined)	12	0	10	7	-2	14
CC1CCN(c2ccc(-c3cccc(NC(=O)c4ccco4)c3)nn2)CC1	-80	53*	-45	22	16	-116
Cn1c2ccccc2c(=O)c2ccc(F)cc21	-98	-43	10	-64	-117	-98
O=C1Nc2c(Br)cc(Br)c3cccc1c23	2	-15	-3	-9	-22	74*
